Assay results: PubChem BioAssay (NCI)
“And” between values parts separate entries of the source, which are not always exact repeats. Equal values may be shown once. This is part of a sample that, as a whole, favours compounds with a hit. Of some 79,000 tested, about 15% had one in any assay. The source made the active and inactive calls. Cut-off read from the data, not from the text of the source: active = growth inhibition above about 70%; inactive = the rest.

Tests used:
[1] = NCI Yeast Anticancer Drug Screen. Data for the rad52 strain (AID 147);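 note: 0% = growth of vehicle-treated control cultures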; conditions: S. cerevisiae rad52 mutant growth inhibition, hits give high values
In short: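 Read-out: growth inhibition versus vehicle-treated controls. Cells were a DNA repair-deficient yeast strain treated with compounds.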

[2] = NCI Yeast Anticancer Drug Screen. Data for the wt1 strain (AID 149);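 note: 0% = growth of vehicle-treated wt1 cultures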; conditions: S. cerevisiae wt1 strain (SPY 50644) growth inhibition, hits give high values
In short: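 Measured: growth of wt1 yeast under compound versus vehicle treatment, reported as inhibition.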

[3] = NCI Yeast Anticancer Drug Screen. Data for the rad50EPP+ strain (AID 151);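 note: 0% = growth of vehicle-treated control cultures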; conditions: S. cerevisiae rad50 mutant strain, hits give high values
In short: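 Growth inhibition read against vehicle controls in rad50EPP+ yeast, a strain altered in DNA damage repair, after compound exposure.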

[4] = NCI Yeast Anticancer Drug Screen. Data for the rad50 strain (AID 155);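 note: 0% = growth of vehicle-only cultures of the same strain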; conditions: S. cerevisiae rad50 strain growth inhibition, hits give high values
In short: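 Growth of the mutant yeast was measured after compound exposure and referenced to vehicle-treated cultures.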

[5] = NCI Yeast Anticancer Drug Screen. Data for the rad14 strain (AID 159);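 note: 0% = growth of vehicle-treated control cultures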; conditions: S. cerevisiae rad14 strain growth inhibition, hits give high values
In short: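 Here, inhibition of yeast growth was measured after compound exposure, using a strain with a genetic defect in DNA damage repair and vehicle-treated cultures as the reference.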

[6] = NCI Yeast Anticancer Drug Screen. Data for the sgs1 mgt1 strain (AID 161);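 note: 0% = growth of cultures given vehicle only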; conditions: S. cerevisiae sgs1 mgt1 strain, hits give high values
In short: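 Mutant yeast exposed to compound; growth scored against vehicle-only wells.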

[7] = NCI Yeast Anticancer Drug Screen. Data for the CLN2oe strain (AID 163);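 note: 0% = growth of vehicle-only control cultures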; conditions: S. cerevisiae CLN2oe strain, hits give high values
In short: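 Read-out: yeast growth inhibition, expressed relative to vehicle-only controls. The strain bears an engineered cell-cycle alteration.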

[8] = NCI Yeast Anticancer Drug Screen. Data for the cln2 rad14 strain (AID 165);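 note: 0% = growth equal to vehicle treated cultures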; conditions: S. cerevisiae cln2 rad14 strain, hits give high values
In short: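 cln2 rad14 yeast strain; compound exposure; growth inhibition read vs vehicle controls.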

[9] = NCI Yeast Anticancer Drug Screen. Data for the bub3 strain (AID 167); conditions: S. cerevisiae bub3 mutant strain, hits give high values
In short: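 Whole-cell yeast assay. The mutant strain was incubated with compounds, and growth inhibition was determined by comparison with vehicle-treated cells.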

[10] = NCI Yeast Anticancer Drug Screen. Data for the wt2 strain (AID 169);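 note: 0% = growth of vehicle-treated yeast cultures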; conditions: S. cerevisiae wt2 strain growth inhibition, hits give high values
In short: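 Read-out: growth inhibition versus vehicle-treated control cultures after compound exposure of the yeast strain.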

[11] = NCI Yeast Anticancer Drug Screen. Data for the mlh1 strain (AID 171);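 note: 0% = growth of vehicle-treated control cultures of the same strain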; conditions: S. cerevisiae mlh1 strain growth inhibition, hits give high values
In short: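 Read-out: growth inhibition versus vehicle controls. Strain: engineered yeast with a defined DNA repair or cell cycle defect, compound-treated.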

[12] = NCI Yeast Anticancer Drug Screen. Data for the sgs1 strain (AID 173);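 note: 0% = growth of vehicle-only control cultures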; conditions: S. cerevisiae sgs1 mutant, hits give high values
In short: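 Read-out: yeast growth inhibition relative to vehicle controls, following compound exposure of a strain with a defined DNA repair/cell cycle alteration.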

[13] = NCI Yeast Anticancer Drug Screen. Data for the mlh1 rad18 strain (AID 175); conditions: S. cerevisiae mlh1 rad18 strain growth inhibition, hits give high values
In short: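 Yeast w/ defined DNA-repair lesions; compound exposure; growth vs vehicle controls → % inhibition.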

[14] = NCI Yeast Anticancer Drug Screen. Data for the rad18 strain (AID 177); conditions: S. cerevisiae rad18 mutant growth inhibition, hits give high values
In short: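 Readout: growth inhibition vs vehicle controls. Cells: genetically altered yeast strain, DNA repair defect.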

[15] = NCI Yeast Anticancer Drug Screen. Data for the mgt1 strain (AID 153); conditions: S. cerevisiae mgt1 mutant growth inhibition, hits give high values
In short: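 mgt1 yeast grown with test compound; read-out is growth inhibition versus vehicle-treated cultures.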

[16] = NCI Yeast Anticancer Drug Screen. Data for the mec2-1 strain (AID 157); conditions: S. cerevisiae mec2-1 strain, hits give high values
In short: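 Yeast mec2-1 mutant treated with compound. Readout: growth inhibition vs vehicle controls.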

[17] = at 5.0 µM (retest, dose inferred, filed as 0.5)
[18] = at 50.0 µM (retest, dose inferred, filed as 5.0)

Measured: growth inhibition

O=C1C=CC(=O)N1c1ccc(I)cc1
inactive: [1]; at 1.2 µM 12% | [1]; at 3.7 µM 26% | [2]; at 1.2 µM -9% | [2]; at 3.7 µM 33% | [3]; at 1.2 µM 59% | [4]; at 1.2 µM 21% | [4]; at 3.7 µM 37% | [4]; [17] 26% | [4]; [18] 54% | [5]; at 1.2 µM 11% | [5]; at 3.7 µM 28% | [7]; at 1.2 µM 13% | [7]; at 3.7 µM 26% | [8]; [17] 56% | [9]; at 1.2 µM 5% | [9]; at 3.7 µM 15% | [10]; at 1.2 µM -2% | [10]; at 3.7 µM 16% | [11]; at 1.2 µM 13% | [11]; at 3.7 µM 40% | [12]; at 1.2 µM 29% | [13]; [17] 17% | [14]; at 1.2 µM 27% | [14]; at 3.7 µM 35% | [14]; at 11.0 µM 49%
active: [1]; at 11.0 µM 97% | [1]; at 33.0 µM 99% | [1]; at 100.0 µM 98% | [2]; at 11.0 µM 96% | [2]; at 33.0 µM 99% | [2]; at 100.0 µM 98% | [3]; at 3.7 µM 70% | [3]; at 11.0 µM 99% | [3]; at 33.0 µM 100% | [3]; at 100.0 µM 99% | [4]; at 11.0 µM 96% | [4]; at 33.0 µM 98% | [4]; at 50.0 µM 92% | [4]; at 100.0 µM 98% | [5]; at 11.0 µM 97% | [5]; at 33.0 µM 99% | [5]; at 100.0 µM 98% | [6]; [17] 97% | [6]; [18] 100% | [6]; at 50.0 µM 93.6% | [7]; at 11.0 µM 96% | [7]; at 33.0 µM 100% | [7]; at 100.0 µM 99% | [8]; [18] 100% | [8]; at 50.0 µM 92.1% | [9]; [17] 100% | [9]; at 11.0 µM 98% | [9]; at 33.0 µM 99% | [9]; [18] 99% | [9]; at 50.0 µM 92.4% | [9]; at 100.0 µM 98% | [10]; at 11.0 µM 81% | [10]; at 33.0 µM 100% | [10]; at 100.0 µM 99% | [11]; at 11.0 µM 98% | [11]; at 33.0 µM 100% | [11]; at 100.0 µM 99% | [12]; at 3.7 µM 76% | [12]; at 11.0 µM 100% | [12]; at 33.0 µM 100% | [12]; at 100.0 µM 100% | [13]; [18] 72% | [13]; at 50.0 µM 92.2% | [14]; at 33.0 µM 99% | [14]; at 100.0 µM 99%

O=C(/C=C/c1cccc(Br)c1)c1ccc(Cl)cc1
active: [1]; at 100.0 µM 76% | [15]; at 100.0 µM 70% | [4]; at 50.0 µM 81.9% | [4]; at 100.0 µM 82% | [16]; at 50.0 µM 73% | [9]; [18] 84% | [9]; at 100.0 µM 82% | [11]; at 100.0 µM 76% | [12]; at 100.0 µM 73% | [13]; at 50.0 µM 75.3% | [14]; at 100.0 µM 84%
inactive: [1]; at 1.2 µM -26% | [1]; at 3.7 µM -14% | [1]; at 11.0 µM -6% | [1]; at 33.0 µM 28% | [2]; at 1.2 µM -46% | [2]; at 3.7 µM -44% | [2]; at 11.0 µM -12% | [2]; at 33.0 µM 9% | [2]; at 100.0 µM 63% | [15]; at 1.2 µM -40% | [15]; at 3.7 µM -36% | [15]; at 11.0 µM -13% | [15]; at 33.0 µM 32% | [4]; at 1.2 µM -9% | [4]; at 3.7 µM 0% | [4]; [17] 35% | [4]; at 11.0 µM 27% | [4]; at 33.0 µM 66% | [4]; [18] 47% | [16]; at 1.2 µM -65% | [16]; at 3.7 µM -68% | [16]; [17] 32% | [16]; at 11.0 µM -51% | [16]; at 33.0 µM -18% | [16]; [18] 47% | [16]; at 100.0 µM 53% | [5]; at 1.2 µM -67% | [5]; at 3.7 µM -46% | [5]; at 11.0 µM -49% | [5]; at 33.0 µM -15% | [5]; at 100.0 µM 46% | [6]; [17] 4% | [6]; [18] 60% | [7]; at 1.2 µM -17% | [7]; at 3.7 µM -19% | [7]; at 11.0 µM -13% | [7]; at 33.0 µM -12% | [7]; at 100.0 µM 36% | [8]; [17] 46% | [8]; [18] 48% | [9]; at 1.2 µM -16% | [9]; at 3.7 µM -7% | [9]; [17] 52% | [9]; at 11.0 µM 38% | [9]; at 33.0 µM 57% | [11]; at 1.2 µM -30% | [11]; at 3.7 µM -19% | [11]; at 11.0 µM -7% | [11]; at 33.0 µM 19% | [12]; at 1.2 µM -67% | [12]; at 3.7 µM -42% | [12]; at 11.0 µM -7% | [12]; at 33.0 µM 31% | [13]; [17] 26% | [13]; [18] 56% | [14]; at 1.2 µM -37% | [14]; at 3.7 µM -13% | [14]; at 11.0 µM 30% | [14]; at 33.0 µM 61%

CC(=O)C1=C(O)C2(C)c3c(O)c(C)c(O)c(C(C)=O)c3OC2(Sc2ccccc2)CC1=O (stereo not given)
active: [1]; at 100.0 µM 86% | [2]; at 100.0 µM 89% | [16]; [18] 93% | [16]; at 100.0 µM 84% | [5]; at 100.0 µM 85% | [6]; [18] 91%
inactive: [1]; at 1.2 µM 24% | [1]; at 3.7 µM 43% | [1]; at 11.0 µM 54% | [1]; at 33.0 µM 58% | [2]; at 1.2 µM 21% | [2]; at 3.7 µM 51% | [2]; at 11.0 µM 55% | [2]; at 33.0 µM 66% | [3]; at 1.2 µM 23% | [3]; at 3.7 µM 18% | [3]; at 11.0 µM 30% | [3]; at 33.0 µM 33% | [3]; at 100.0 µM 52% | [16]; at 1.2 µM 4% | [16]; at 3.7 µM 24% | [16]; [17] 22% | [16]; at 11.0 µM 43% | [16]; at 33.0 µM 54% | [16]; at 50.0 µM 68.6% and -7.9% | [5]; at 1.2 µM 0% | [5]; at 3.7 µM 5% | [5]; at 11.0 µM 17% | [5]; at 33.0 µM 30% | [6]; [17] 9%
